The source made the active and inactive calls.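 Rule for the calls: active = calcium response above 60% of the acetylcholine maximum at human M5, as a positive modulator; inactive = the rest.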
These molecules were tested against Muscarinic acetylcholine receptor M5 (Homo sapiens) (UniProt P08912) (assay: M5 muscarinic receptor positive allosteric modulators, cell-based, single concentration, CHO-K1 hM5, calcium flux (AID 743100)). Settings: CHO-K1 hM5, Fluo-4 calcium flux, ACh EC20, hits give high values; at 10 µM unless noted.
Chain of Muscarinic acetylcholine receptor M5 (Homo sapiens) (P08912 whole entry, looked up): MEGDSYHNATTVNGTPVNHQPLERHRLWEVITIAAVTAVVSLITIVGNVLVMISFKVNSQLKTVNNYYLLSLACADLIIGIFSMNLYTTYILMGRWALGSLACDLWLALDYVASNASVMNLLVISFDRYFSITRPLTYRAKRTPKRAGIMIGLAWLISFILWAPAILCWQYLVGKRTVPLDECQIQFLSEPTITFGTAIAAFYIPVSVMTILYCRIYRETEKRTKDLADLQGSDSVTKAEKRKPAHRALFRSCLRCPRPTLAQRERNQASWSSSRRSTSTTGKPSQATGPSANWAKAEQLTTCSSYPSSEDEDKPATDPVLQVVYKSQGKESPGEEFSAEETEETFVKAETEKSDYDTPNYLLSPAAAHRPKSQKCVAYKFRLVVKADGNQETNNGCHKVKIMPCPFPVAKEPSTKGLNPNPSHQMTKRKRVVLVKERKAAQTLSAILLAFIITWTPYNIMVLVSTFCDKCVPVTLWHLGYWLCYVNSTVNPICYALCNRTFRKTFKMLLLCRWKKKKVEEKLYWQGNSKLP

% ACh max response, active:
CCN(Cc1cccc(Cl)c1)C(=O)C1CCN(S(=O)(=O)c2ccc3cn[nH]c3c2)CC1 73.9%
CCN(Cc1ccccc1)C(=O)C1CCN(S(=O)(=O)c2ccc3ncccc3c2)CC1 63.4% [at 30 µM]
CCN(Cc1ccccc1Cl)C(=O)C1CCN(S(=O)(=O)c2ccc3cn[nH]c3c2)CC1 90.7%
CCN(Cc1ccccc1)C(=O)C1CCN(S(=O)(=O)c2cccc(Cl)c2)CC1 65.3% [at 30 µM]
CCN(Cc1cccc(F)c1)C(=O)C1CCN(S(=O)(=O)c2ccc3cn[nH]c3c2)CC1 84.8%
CCN(Cc1ccccc1)C(=O)C1CCN(S(=O)(=O)c2cccc(C#N)c2)CC1 61% [at 30 µM]
CCN(Cc1ccccc1)C(=O)C1CCN(S(=O)(=O)c2ccccc2)CC1 71.5% [at 30 µM]
CCN(Cc1ccccc1)C(=O)C1CCN(S(=O)(=O)c2ccc3c(c2)OCCO3)CC1 72.2% [at 30 µM]
CCN(Cc1ccccc1)C(=O)C1CCN(S(=O)(=O)c2ccncc2)CC1 24.6%
CCN(Cc1ccccc1C(F)(F)F)C(=O)C1CCN(S(=O)(=O)c2ccc3cn[nH]c3c2)CC1 84.2%
CCN(Cc1ccccc1C(F)(F)F)C(=O)C1CCN(S(=O)(=O)c2ccc3occc3c2)CC1 84.8%
CCN(C(=O)C1CCN(S(=O)(=O)c2ccc(OC)cc2)CC1)[C@H](C)c1ccccc1 91.8% [at 30 µM]
CCN(Cc1ccccc1C(F)(F)F)C(=O)C1CCN(S(=O)(=O)c2ccc3[nH]ncc3c2)CC1 90.2%

% ACh max response, inactive:
CCN(C(=O)C1CCN(S(=O)(=O)c2ccc(-n3cccn3)cc2)CC1)[C@H](C)c1ccccc1C(F)(F)F 22.7%
CCN(Cc1ccc(C#N)cc1)C(=O)C1CCN(S(=O)(=O)c2ccc3cn[nH]c3c2)CC1 8.37%
CCN(Cc1cc(F)ccc1F)C(=O)C1CCN(S(=O)(=O)c2ccc3cn[nH]c3c2)CC1 57.2%
CCN(Cc1ccccc1)C(=O)C1CCN(S(=O)(=O)c2ccccc2F)CC1 38.4% [at 30 µM]
CCN(Cc1ccccc1)C(=O)C1CCN(S(=O)(=O)Cc2ccc(Cl)cc2)CC1 16% [at 30 µM]
CCN(Cc1ccccc1)C(=O)C1CCN(S(=O)(=O)c2ccc(F)cc2)CC1 56.2% [at 30 µM]
CCN([C@H](C)c1ccccc1)S(=O)(=O)C1CCN(C(=O)c2ccc3[nH]ncc3c2)CC1 26.9%
CCN([C@H](C)c1ccccc1)S(=O)(=O)C1CCN(S(=O)(=O)c2ccc3cn[nH]c3c2)CC1 19.4%
O=C1N(Cc2ccccc2C(F)(F)F)CCCC12CCN(S(=O)(=O)c1ccc3[nH]ncc3c1)CC2 22.6%
COc1ccc(S(=O)(=O)N2CCC(CN(Cc3ccccc3)C(C)=O)CC2)cc1 11.8%
CCN(Cc1ccccc1)C(=O)C1CCN(S(=O)(=O)c2cccnc2Cl)CC1 30% [at 30 µM]
CCN(Cc1cccnc1)C(=O)C1CCN(S(=O)(=O)c2ccc3cn[nH]c3c2)CC1 19.8%
CC(=O)N(Cc1ccccc1)CC1CCN(S(=O)(=O)c2ccc3occc3c2)CC1 8.25%
CCN(Cc1ccccc1)C(=O)C1CCN(S(=O)(=O)c2ccccc2C(F)(F)F)CC1 21.7% [at 30 µM]
CCN(CC1CCN(S(=O)(=O)c2ccc(OC(F)(F)F)cc2)CC1)C(=O)c1ccccc1 10.5%
CCN(Cc1ccc(Oc2ccccc2)cc1)C(=O)C1CCN(S(=O)(=O)c2ccc3cn[nH]c3c2)CC1 39.1%
CCN(Cc1ccccc1)C(=O)C1CCN(S(=O)(=O)c2cccc3c2OCCO3)CC1 48% [at 30 µM]
CCNC(=O)C1(Cc2ccccc2)CCN(S(=O)(=O)c2ccc3occc3c2)CC1 22.2%
CCN(Cc1ccccc1)C(=O)C1CCN(S(=O)(=O)c2ccc(C(F)(F)F)nc2)CC1 56.9% [at 30 µM]
CCN(Cc1ccc(OC(F)(F)F)cc1)C(=O)C1CCN(S(=O)(=O)c2ccc3cn[nH]c3c2)CC1 40.8%

From PubChem BioAssay AID743100 (Vanderbilt Specialized Chemistry Center, 2013)
